Values joined by “and” are separate entries in the source; they are usually repeats but may differ in a detail not shown here. Identical values can stand only once. The source holds several records for some structures; these can differ, active in one and inactive in another. Active and inactive are the calls of the source. Rule for the calls: active = hit-call score of the fitted dose curve at least 0.9, where 1 is the maximum; inactive = score below 0.9.
What was measured:
[1] = ATG_NFI_CIS: Attagene CIS-FACTORIAL HepG2 Assay for human Nuclear Factor I (NFI) (AID 2282989); details: HepG2 cis-regulatory reporter, NFI response element transcription; actives raise or lower the signal
How it was run: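 Reporter transcription driven by endogenous transcription factors in HepG2 cells; 24 h treatment. Quantitation by labelled RT-PCR fragments on capillary electrophoresis, gain- or loss-of-signal relative to DMSO.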

[2] = molecular target: Myc proto-oncogene protein (Homo sapiens) (UniProt P01106); test: ATG_Myc_CIS: Attagene CIS-FACTORIAL HepG2 Assay for human Myelocytomatosis (Myc) Proto-Oncogene Transcription Factor (AID 2282990); details: HepG2, Attagene cis-reporter transcription factor activity; actives raise or lower the signal
How it was run: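 Fluorescence intensity of reporter-specific cDNA fragments, separated by capillary electrophoresis, gives the signal. Transfected HepG2 cells carrying cis-promoter reporter constructs are incubated with compound for 24 h; DMSO serves as baseline.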

[3] = ATG_NF_kB_CIS: Attagene CIS-FACTORIAL HepG2 Assay for human Nuclear Factor Kappa B (NF-kB) (AID 2282991); details: HepG2 Attagene cis-factorial NF-kB reporter mRNA; actives raise or lower the signal
How it was run: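 HepG2 cells transfected with cis-promoter-driven reporter units, so endogenous transcription factor activity is measured. Reporter mRNA quantified 24 h after dosing by RT-PCR and capillary electrophoresis, with bidirectional fitting against DMSO.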

[4] = ATG_NRF2_ARE_CIS: Attagene CIS-FACTORIAL HepG2 Assay for human Nuclear Factor Erythroid 2 Related Factor 2 (NFR2) response to Antioxidant Response Elements (ARE) (AID 2282992); details: HepG2 Attagene ARE/NRF2 reporter, transcription factor activity; actives raise or lower the signal;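 for AC50: reporter mRNA level measured by RT-PCR and capillary electrophoresis fluorescence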
How it was run: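 Cis-factorial assay: transfected HepG2 reporter library, 24 h dosing, mRNA readout via RT-PCR/CE; DMSO-referenced bidirectional analysis.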

[5] = ATG_Oct_MLP_CIS: Attagene CIS-FACTORIAL HepG2 Assay for human Octamer-Binding Transcription Factor (Oct) (AID 2282993); details: HepG2 Attagene cis-factorial Oct reporter, mRNA; actives raise or lower the signal
How it was run: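 Transfected HepG2 cells, 24 h treatment. Reporter mRNA quantified by RT-PCR–capillary electrophoresis; bidirectional fitting against DMSO.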

[6] = molecular target: Cellular tumor antigen p53 (Homo sapiens) (UniProt P04637); test: ATG_p53_CIS: Attagene CIS-FACTORIAL HepG2 Assay for human p53 Transcription Factor (AID 2282994); details: HepG2 p53 cis-element reporter, Attagene mRNA; actives raise or lower the signal
How it was run: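 Using HepG2 hepatoma cells carrying cis-acting multiplexed reporters, mRNA induction is detected after a 24 h exposure. Gain- and loss-of-signal responses are fitted relative to DMSO-treated cells.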

[7] = BSK_3C_TissueFactor: BioMAP Diversity Plus: 3C Assay for Tissue Factor Biomarker Activity (AID 2282997); details: BioMAP 3C HUVEC, tissue factor biomarker readout; actives raise or lower the signal
How it was run: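 HUVEC were treated 24 h, then surface tissue factor measured by ELISA and fitted bidirectionally against DMSO. Parallel SRB total-protein staining assessed overt cytotoxicity at the same time point.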

[8] = BSK_3C_uPAR: BioMAP Diversity Plus: 3C Assay for Urokinase-type plasminogen activator receptor (uPAR) Biomarker Activity (AID 2282998); details: BioMAP 3C HUVEC, uPAR biomarker ELISA; actives raise or lower the signal
How it was run: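 Readout: ELISA for surface uPAR. System: human umbilical vein endothelial primary cells, 24 h after chemical exposure. Analysis: bidirectional fit, DMSO baseline.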

[9] = BSK_3C_VCAM1: BioMAP Diversity Plus: 3C Assay for Vascular cell adhesion molecule 1 (VCAM1) Biomarker Activity (AID 2282999); details: BioMAP 3C HUVEC, VCAM1 ELISA, cytokine-stimulated; actives raise or lower the signal
How it was run: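 Human umbilical vein endothelial cells (3C system), biomarker read by ELISA 24 h after dosing; bidirectional fit against DMSO baseline. Cytotoxicity tracked by SRB total-protein staining in parallel cultures at biomarker time.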

[10] = BSK_4H_Eotaxin3: BioMAP Diversity Plus: 4H Assay for Eotaxin 3 Biomarker Activity (AID 2283000); details: primary human endothelial cells (HUVEC); actives raise or lower the signal
How it was run: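 Eotaxin-3 (CCL26) levels were measured by ELISA in HUVEC primary cultures 24 h post-dosing. Gain or loss of signal was fitted in both directions, with DMSO serving as baseline and negative control.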

Measured: AC50

Sequence of Cellular tumor antigen p53 (Homo sapiens) (P04637 whole entry, looked up): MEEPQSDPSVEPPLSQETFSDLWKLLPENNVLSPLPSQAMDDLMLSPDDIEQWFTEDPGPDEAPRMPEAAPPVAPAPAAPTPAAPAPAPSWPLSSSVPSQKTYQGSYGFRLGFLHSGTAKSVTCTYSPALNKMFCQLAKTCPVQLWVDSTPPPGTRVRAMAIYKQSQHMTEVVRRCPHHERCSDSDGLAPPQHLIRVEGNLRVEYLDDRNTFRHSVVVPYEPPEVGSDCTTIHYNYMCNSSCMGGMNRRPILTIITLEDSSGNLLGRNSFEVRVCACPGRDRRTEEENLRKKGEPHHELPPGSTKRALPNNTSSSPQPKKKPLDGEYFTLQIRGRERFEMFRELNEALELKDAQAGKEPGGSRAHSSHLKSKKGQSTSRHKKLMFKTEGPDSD
Sequence of Myc proto-oncogene protein (Homo sapiens) (P01106 whole entry, looked up, the tested form may be a part): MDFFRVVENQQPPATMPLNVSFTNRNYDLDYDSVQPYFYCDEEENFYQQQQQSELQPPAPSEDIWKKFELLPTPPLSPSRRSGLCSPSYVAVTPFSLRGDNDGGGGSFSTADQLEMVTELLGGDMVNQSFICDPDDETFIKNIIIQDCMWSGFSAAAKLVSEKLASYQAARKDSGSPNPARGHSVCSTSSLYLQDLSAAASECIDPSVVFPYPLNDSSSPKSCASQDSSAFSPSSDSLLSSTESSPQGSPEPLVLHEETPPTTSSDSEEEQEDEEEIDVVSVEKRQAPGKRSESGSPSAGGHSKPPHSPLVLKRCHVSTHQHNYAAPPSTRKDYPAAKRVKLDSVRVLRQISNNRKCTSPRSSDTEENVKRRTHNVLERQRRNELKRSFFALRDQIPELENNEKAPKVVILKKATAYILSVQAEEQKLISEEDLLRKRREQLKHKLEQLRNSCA

CC=C1CC2C=CC1C2 (stereo not drawn)
inactive: [1] | [2] | [5] | [6]
active: [3] 100 µM | [4] 45.9 µM

O=C(Nc1ccccc1SSc1ccccc1NC(=O)c1ccccc1)c1ccccc1
active: [4] 29.2 µM | [7] 1.15 µM | [8] 9.54 µM | [9] 11.5 µM | [10] 20 µM
inactive: [1] | [2] | [3] | [5] | [6]

CNC(=S)N(C)C
inactive: [1] | [2] | [3] | [4] | [6]

Cc1cc(C)c(C(=O)O)c(C)c1
inactive: [1] | [2] | [3] | [4] | [5] | [6]

C=CC(=O)OCC(Br)CBr (stereo not drawn)
inactive: [2] | [5]
active: [1] 163 µM | [3] 56.6 µM | [4] 24.8 µM | [6] 165 µM | [7] 20 µM | [8] 34.2 µM | [9] 18.4 µM | [10] 20 µM

NC(=O)C1CO1 (stereo not drawn)
inactive: [1] | [2] | [3] | [4] | [5] | [6]

O=c1c2ccccc2oc2ccccc12
active: [4] 26.9 µM | [7] 3.97 µM
not listed: [6]
inactive: all other assays above

CCCCCCCC(C)=O
inactive: [1] | [2] | [3] | [4] | [6]

O=C(c1ccc(O)cc1)c1ccc(O)cc1O
inactive: [1] | [2] | [3] | [5] | [7] | [8] | [9]
active: [4] 100 µM | [6] 100 µM | [8] 15.9 µM | [10] 13.9 µM and 20 µM

O=C1CC2CC1C1CCCC21 (stereo not drawn)
active: [4] 72.4 µM
inactive: [1] | [2] | [3] | [5] | [6]

CCCCCCCCc1ccc(Nc2ccc(CCCCCCCC)cc2)cc1
inactive: all assays above

CC1(C)O[C@@H]2C[C@H]3[C@@H]4C[C@H](F)C5=CC(=O)CC[C@]5(C)[C@H]4[C@@H](O)C[C@]3(C)[C@]2(C(=O)CO)O1
inactive: [1] | [2] | [3] | [4] | [5] | [6]

CO[Si](OC)(OC)c1ccccc1
inactive: all assays above

C1=CCCC1
inactive: [1] | [2] | [3] | [4] | [6]

C/C=C\C/C=C/CCCCCCCCOC(C)=O
active: [3] 42.8 µM | [4] 26.8 µM | [5] 39.5 µM | [6] 162 µM | [7] 9.54 µM | [9] 26 µM | [10] 28.9 µM
inactive: [1] | [2] | [8]

CN1C(=O)N(C)C(O)C1O (stereo not drawn)
inactive: all assays above

c1c[nH]cn1
inactive: [1] | [2] | [3] | [4] | [6]

SCCc1cnccn1
inactive: [1] | [2] | [4] | [5]
active: [3] 47.7 µM | [6] 46.4 µM

O=Nc1ccc(O)cc1
not listed: [6]
inactive: all other assays above

CC(C)=CC1CC(C)CCO1 (stereo not drawn)
inactive: [1] | [2] | [3] | [4] | [5] | [6]

Nc1ccc(-c2ccc(F)cc2)cc1
inactive: [1] | [2] | [3] | [4] | [5] | [6]

CC(C)(c1cc(Br)c(OCCO)c(Br)c1)c1cc(Br)c(OCCO)c(Br)c1
inactive: [2] | [3]
active: [1] 45.1 µM | [4] 18.6 µM | [5] 17.7 µM | [6] 7 µM | [7] 16.2 µM | [8] 16.2 µM | [9] 27.3 µM | [10] 8.31 µM

Cc1cccc(N(C)C(=S)Oc2ccc3ccccc3c2)c1
active: [4] 19.8 µM
inactive: [1] | [2] | [3] | [5] | [6]

— PubChem BioAssay (EPA / NIEHS)
